Results on seven molecules are retold here after PubChem BioAssay (EPA / NIEHS).

Molecules are shown by their SMILES. Calls of active or inactive are those of the source. The calls were made as follows: active = hit-call score of the fitted dose curve at least 0.9, where 1 is the maximum; inactive = score below 0.9.

Test [1] addresses Transcription factor E2F1 (Homo sapiens) (UniProt Q01094). The test is described as follows: ATG_E2F_CIS: Attagene CIS-FACTORIAL HepG2 Assay for human E2F Transcription Factor 1 (AID 2282935). Conditions: HepG2 Attagene cis-reporter, E2F reporter RNA transcripts; actives raise or lower the signal. Summed up: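 Cis-element reporter mRNA induction in transiently transfected HepG2, 24 h exposure. Activity fitted in both directions relative to DMSO negative control.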

The nature of test [2]: ATG_M_61_CIS: Attagene CIS-FACTORIAL HepG2 Assay for M61 Transcription Factor (Internal Marker) (AID 2282937). As to conditions: HepG2 Attagene CIS-FACTORIAL M61 internal marker reporter; actives raise or lower the signal. The essentials:
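Using transiently transfected HepG2 liver cells, reporter transcript levels were assessed 24 h post-dosing by RT-PCR and capillary electrophoresis. Changes in either direction were fitted relative to DMSO controls.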

A short description of test [3]: ATG_EGR_CIS: Attagene CIS-FACTORIAL HepG2 Assay for human Early Growth Response 1 (EGR1) (AID 2282938). As to conditions: HepG2 Attagene CIS-FACTORIAL EGR reporter mRNA; actives raise or lower the signal. The essentials: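 Fluorescent capillary-electrophoresis signal of reporter cDNA fragments serves as read-out. HepG2 cells bear transiently transfected cis-promoter reporter units and are exposed 24 h; gain- or loss-of-signal is fitted against DMSO.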

Test [4] in a line: ATG_M_19_CIS: Attagene CIS-FACTORIAL HepG2 Assay for M19 Transcription Factor (Internal Marker) (AID 2282939). Conditions: HepG2 Attagene CIS-FACTORIAL M19 internal marker reporter; actives raise or lower the signal. The essentials:
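Readout: fluorescent reporter-transcript fragments by capillary electrophoresis after RT-PCR. Human HepG2 liver cells carried transfected MRTU constructs reporting endogenous transcription-factor activity; exposure 24 h. Gain or loss of signal fitted relative to DMSO.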

Test [5] is described as follows: ATG_ERE_CIS: Attagene CIS-FACTORIAL HepG2 Assay for Estrogen Response Element (ERE) (AID 2282940). Conditions: HepG2 ERE cis-reporter, Attagene RNA transcript; actives raise or lower the signal. Summed up: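 Readout: reporter mRNA induction by RT-PCR, FAM-labelled primer extension, HpaI digestion and capillary electrophoresis, 24 h after dosing transfected HepG2 cells. Endogenous transcription factors act on cis-element-regulated reporters. Gain or loss fitted against DMSO.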

Test [6] can be described thus: ATG_Ets_CIS: Attagene CIS-FACTORIAL HepG2 Assay for human Erythroblast Transformation Specific (ETS) (AID 2282941). As to conditions: HepG2 ETS cis-reporter transcription, actives raise or lower the signal. Summed up: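 After transient cis-reporter transfection, HepG2 cells receive test chemical for 24 h. Reporter mRNA levels, measured by RT-PCR and capillary electrophoresis fluorescence, are analysed bidirectionally relative to the DMSO baseline.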

In test [7] the target is Hepatocyte nuclear factor 3-beta (Homo sapiens) (UniProt Q9Y261). The test is described as follows: ATG_FoxA2_CIS: Attagene CIS-FACTORIAL HepG2 Assay for human Forkhead box A2 (FOXA2) (AID 2282942). Conditions: HepG2 cis-reporter transcription factor activity, 24 h; actives raise or lower the signal. The essentials:
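Fluorescence signal of reporter cDNA fragments, separated by capillary electrophoresis, reflects endogenous transcription factor activity in transfected HepG2 after 24 h. Both increases and decreases fitted against DMSO.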

Test [8] in a line: ATG_FoxO_CIS: Attagene CIS-FACTORIAL HepG2 Assay for human Forkhead box O (FoxO) (AID 2282943). As to conditions: HepG2 Attagene cis-reporter, FoxO element, mRNA; actives raise or lower the signal. Summed up:
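Human hepatoma HepG2 cells carry transiently introduced reporter transcription units controlled by cis promoter elements. Chemical treatment lasted 24 h, and mRNA signal was compared with DMSO.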

Test [9] in a line: ATG_GATA_CIS: Attagene CIS-FACTORIAL HepG2 Assay for human GATA Binding Protein (AID 2282944). Conditions: HepG2 GATA cis-element reporter, Attagene multiplex mRNA; actives raise or lower the signal. The essentials: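 Read-out: fluorescent reporter mRNA fragments resolved by capillary electrophoresis after RT-PCR. Human liver HepG2 cells carried transiently transfected cis-regulated reporter constructs; chemicals incubated 24 h; gain or loss of signal fitted relative to DMSO.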

The nature of test [10]: ATG_GLI_CIS: Attagene CIS-FACTORIAL HepG2 Assay for human Zinc Finger Protein GLI1 (AID 2282945). Conditions: HepG2, Attagene cis-factorial reporter mRNA, GLI element; actives raise or lower the signal. Summed up: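 Bidirectional curve fits relative to DMSO, using reporter mRNA levels from RT-PCR plus capillary electrophoresis. Cells were HepG2 transiently carrying cis-regulated reporter constructs, harvested 24 h after dosing.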

Test [11] has as its target Bile acid receptor (Homo sapiens) (UniProt Q96RI1). Nature of the test: ATG_IR1_CIS: Attagene CIS-FACTORIAL HepG2 Assay for human Nuclear Receptor Subfamily 1 Group H Member 4 (NR1H4), IR1 submotif (AID 2282946). As to conditions: IR1 reporter transcription, actives raise or lower the signal. The essentials:
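Cells (human HepG2) carry transiently transfected cis-promoter reporter transcription units. Compounds are incubated 24 h, total RNA is reverse-transcribed and amplified, and labelled fragments are resolved by capillary electrophoresis. Curves use DMSO as baseline.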

A short description of test [12]: ATG_GRE_CIS: Attagene CIS-FACTORIAL HepG2 Assay for human Glucocorticoid Response Elements (GRE) (AID 2282947). As to conditions: HepG2 GRE cis-reporter, Attagene multiplex mRNA; actives raise or lower the signal. Summed up: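 Transient MRTU transfection of human HepG2 liver cells; cis-regulated reporters report endogenous factors. 24 h dosing → RNA isolation → RT-PCR → 6-FAM primer extension → HpaI cut → CE fragment analysis. Bidirectional fit, DMSO negative control.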

Test [13] is described as follows: ATG_ISRE_CIS: Attagene CIS-FACTORIAL HepG2 Assay for human Interferon Regulatory Factor 1 (IRF1) binding to an Interferon-Stimulated Response Element (ISRE) (AID 2282948). Conditions: HepG2 ISRE cis-reporter (Attagene), mRNA transcription readout; actives raise or lower the signal. The essentials: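 Quantitation relies on labelled RT-PCR fragments separated by capillary electrophoresis. Human HepG2 cells bearing cis-promoter reporter constructs were treated 24 h; DMSO served as baseline for bidirectional fitting.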

Test [14] is described as follows: ATG_M_32_CIS: Attagene CIS-FACTORIAL HepG2 Assay for M32 Transcription Factor (Internal Marker) (AID 2282949).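 Also: background control marker of the multiplexed CIS panel rather than a real target.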 Conditions: HepG2 Attagene cis-factorial M32 reporter, mRNA; actives raise or lower the signal. Summed up:
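HepG2 cells transiently transfected with multiplexed cis-regulated reporter units, dosed 24 h. Reporter mRNA quantified by RT-PCR, 6-FAM labelling, HpaI digestion and capillary electrophoresis; bidirectional fit vs DMSO.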

Test [15] in a line: ATG_M_06_CIS: Attagene CIS-FACTORIAL HepG2 Assay for M06 Transcription Factor (Internal Marker) (AID 2282950). Conditions: HepG2 Attagene CIS-FACTORIAL M06 internal marker reporter; actives raise or lower the signal. The essentials: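 Terse: HepG2, transient MRTU transfection (FuGene 6), 24 h dosing; total RNA, oligo(dT) RT, PCR, FAM label, HpaI cut, capillary electrophoresis; bidirectional fit vs DMSO baseline; background-control endpoint.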

The target of test [16] is Hypoxia-inducible factor 1-alpha (Homo sapiens) (UniProt Q16665). The test is described as follows: ATG_HIF1a_CIS: Attagene CIS-FACTORIAL HepG2 Assay for human Hypoxia Inducible Factor 1 (HIF1A) (AID 2282951). As to conditions: HepG2 Attagene cis-factorial HIF1a reporter transcription; actives raise or lower the signal. The essentials:
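Endogenous-TF cis reporter readout, human HepG2 cells, 24 h incubation; mRNA detected via RT-PCR and capillary electrophoresis fluorescence; DMSO-normalised bidirectional fitting.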

Test [17] has as its target Hepatocyte nuclear factor 6 (Homo sapiens) (UniProt Q9UBC0). Nature of the test: ATG_HNF6_CIS: Attagene CIS-FACTORIAL HepG2 Assay for human Hepatocyte Nuclear Factor 6 (HNF6) (AID 2282952). As to conditions: HepG2 Attagene cis-factorial HNF6 reporter transcription; actives raise or lower the signal. Summed up:
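HepG2 cells transiently transfected with cis-element-driven multiple reporter transcription units, dosed 24 h; reporter mRNA quantified by RT-PCR, FAM primer extension, HpaI digestion and capillary electrophoresis; bidirectional fit versus DMSO baseline.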

In test [18] the target is Heat shock factor protein 1 (Homo sapiens) (UniProt Q00613). The test is described as follows: ATG_HSE_CIS: Attagene CIS-FACTORIAL HepG2 Assay for human Heat Shock Transcription Factor 1 (HSE) (AID 2282953). Conditions: HepG2 HSE cis-reporter, Attagene RNA transcription; actives raise or lower the signal. Summed up: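 Read-out: fluorescence of reporter-specific RT-PCR fragments separated by capillary electrophoresis. HepG2 carrying transfected cis-element reporter units; 24 h dosing; activity fitted in both directions relative to DMSO baseline.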
Heat shock factor protein 1 (Homo sapiens), sequence (Q00613 whole entry, looked up, the tested form may be a part): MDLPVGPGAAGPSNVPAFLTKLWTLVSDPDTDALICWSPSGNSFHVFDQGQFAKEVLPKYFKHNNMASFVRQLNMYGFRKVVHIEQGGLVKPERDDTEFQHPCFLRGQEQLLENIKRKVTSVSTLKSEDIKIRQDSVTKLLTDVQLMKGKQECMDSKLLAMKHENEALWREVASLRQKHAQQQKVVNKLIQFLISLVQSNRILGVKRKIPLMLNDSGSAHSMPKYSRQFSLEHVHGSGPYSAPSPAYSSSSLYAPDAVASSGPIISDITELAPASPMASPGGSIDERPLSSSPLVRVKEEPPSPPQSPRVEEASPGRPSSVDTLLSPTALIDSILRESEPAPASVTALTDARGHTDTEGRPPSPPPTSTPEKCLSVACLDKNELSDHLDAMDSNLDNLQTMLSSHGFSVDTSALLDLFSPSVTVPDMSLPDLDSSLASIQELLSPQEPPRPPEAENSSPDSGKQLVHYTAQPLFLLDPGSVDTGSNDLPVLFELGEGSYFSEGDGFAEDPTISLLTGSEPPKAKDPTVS

The nature of test [19]: ATG_MRE_CIS: Attagene CIS-FACTORIAL HepG2 Assay for human Metal Responsive Element (MRE) (AID 2282954). Conditions: HepG2 MRE cis-reporter transcription, Attagene multiplex; actives raise or lower the signal. Summed up: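 Transient MRTU transfection of HepG2 (FuGene 6); 24 h dosing; total RNA → oligo(dT) RT, PCR, 6-FAM primer extension, HpaI cut, CE. Bidirectional fit vs DMSO.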

A short description of test [20]: ATG_E_Box_CIS: Attagene CIS-FACTORIAL HepG2 Assay for human Enhancer Box (E-box) (AID 2282936). As to conditions: HepG2 E-box cis-reporter transcription, actives raise or lower the signal. Summed up:
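Cells: HepG2 (human liver), transient MRTU transfection. Exposure 24 h. RNA → oligo(dT) RT → PCR → 6-FAM label → HpaI → CE. Activity fitted both directions relative to DMSO.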

Bile acid receptor (Homo sapiens), sequence (Q96RI1 whole entry, looked up, the tested form may be a part): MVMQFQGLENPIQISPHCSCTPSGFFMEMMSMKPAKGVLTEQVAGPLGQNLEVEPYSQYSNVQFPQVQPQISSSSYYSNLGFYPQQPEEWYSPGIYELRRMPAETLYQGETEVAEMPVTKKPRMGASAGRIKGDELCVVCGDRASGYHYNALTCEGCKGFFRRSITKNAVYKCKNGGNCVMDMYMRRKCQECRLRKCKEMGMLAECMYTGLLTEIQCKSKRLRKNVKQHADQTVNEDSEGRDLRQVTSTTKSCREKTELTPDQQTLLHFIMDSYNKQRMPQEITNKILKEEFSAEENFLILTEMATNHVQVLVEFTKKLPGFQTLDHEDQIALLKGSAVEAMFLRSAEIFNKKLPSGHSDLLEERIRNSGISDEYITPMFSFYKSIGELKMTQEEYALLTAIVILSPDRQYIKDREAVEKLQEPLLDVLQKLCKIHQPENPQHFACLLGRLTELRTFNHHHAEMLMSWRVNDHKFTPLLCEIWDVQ
Hepatocyte nuclear factor 6 (Homo sapiens), sequence (Q9UBC0 whole entry, looked up): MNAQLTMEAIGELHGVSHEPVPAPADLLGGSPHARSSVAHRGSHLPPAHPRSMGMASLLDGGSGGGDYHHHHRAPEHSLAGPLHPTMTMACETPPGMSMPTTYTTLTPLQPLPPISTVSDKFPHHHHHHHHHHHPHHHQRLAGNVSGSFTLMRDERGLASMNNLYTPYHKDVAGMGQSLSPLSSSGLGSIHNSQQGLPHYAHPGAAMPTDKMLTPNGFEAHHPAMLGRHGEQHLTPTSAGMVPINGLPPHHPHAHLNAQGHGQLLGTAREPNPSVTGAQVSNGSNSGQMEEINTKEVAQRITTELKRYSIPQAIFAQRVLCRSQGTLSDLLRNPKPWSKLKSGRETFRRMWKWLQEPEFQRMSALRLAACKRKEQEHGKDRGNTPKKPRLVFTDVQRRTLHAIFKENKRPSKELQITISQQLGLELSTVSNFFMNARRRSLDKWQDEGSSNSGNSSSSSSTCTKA
Hypoxia-inducible factor 1-alpha (Homo sapiens), sequence (Q16665 whole entry, looked up): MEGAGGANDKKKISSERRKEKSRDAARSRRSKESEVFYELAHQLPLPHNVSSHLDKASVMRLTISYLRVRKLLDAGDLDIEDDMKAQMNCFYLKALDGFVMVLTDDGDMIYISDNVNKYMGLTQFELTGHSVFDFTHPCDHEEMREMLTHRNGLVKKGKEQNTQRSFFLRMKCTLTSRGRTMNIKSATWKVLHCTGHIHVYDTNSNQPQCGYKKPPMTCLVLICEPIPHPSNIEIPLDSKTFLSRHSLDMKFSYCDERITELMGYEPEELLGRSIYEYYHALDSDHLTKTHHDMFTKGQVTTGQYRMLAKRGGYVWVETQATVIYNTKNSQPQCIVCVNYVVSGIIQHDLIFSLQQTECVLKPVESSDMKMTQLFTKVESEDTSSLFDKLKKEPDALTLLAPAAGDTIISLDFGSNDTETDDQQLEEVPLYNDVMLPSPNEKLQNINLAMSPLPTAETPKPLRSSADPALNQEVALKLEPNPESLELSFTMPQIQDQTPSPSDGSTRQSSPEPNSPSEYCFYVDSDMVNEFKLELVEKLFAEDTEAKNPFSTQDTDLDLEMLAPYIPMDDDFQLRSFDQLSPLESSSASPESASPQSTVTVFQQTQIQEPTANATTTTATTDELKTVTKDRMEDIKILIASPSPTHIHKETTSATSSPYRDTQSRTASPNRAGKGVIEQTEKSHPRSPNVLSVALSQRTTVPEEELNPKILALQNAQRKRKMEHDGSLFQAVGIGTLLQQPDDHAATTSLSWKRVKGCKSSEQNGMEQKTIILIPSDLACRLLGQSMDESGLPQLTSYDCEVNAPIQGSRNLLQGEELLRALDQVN
Hepatocyte nuclear factor 3-beta (Homo sapiens), sequence (Q9Y261 whole entry, looked up, the tested form may be a part): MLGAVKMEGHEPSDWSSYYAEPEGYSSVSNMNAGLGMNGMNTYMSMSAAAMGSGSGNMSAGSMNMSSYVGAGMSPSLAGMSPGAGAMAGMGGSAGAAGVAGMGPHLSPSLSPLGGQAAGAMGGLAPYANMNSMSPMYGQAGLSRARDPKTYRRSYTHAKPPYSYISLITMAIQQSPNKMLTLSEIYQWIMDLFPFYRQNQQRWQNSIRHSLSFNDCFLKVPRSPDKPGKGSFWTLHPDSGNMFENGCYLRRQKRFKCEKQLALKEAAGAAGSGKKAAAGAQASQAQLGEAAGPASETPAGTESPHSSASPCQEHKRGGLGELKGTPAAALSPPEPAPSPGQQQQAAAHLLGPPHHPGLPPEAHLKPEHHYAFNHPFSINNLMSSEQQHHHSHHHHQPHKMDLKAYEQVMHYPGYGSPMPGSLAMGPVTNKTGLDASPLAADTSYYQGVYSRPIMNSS
Transcription factor E2F1 (Homo sapiens), sequence (Q01094 whole entry, looked up): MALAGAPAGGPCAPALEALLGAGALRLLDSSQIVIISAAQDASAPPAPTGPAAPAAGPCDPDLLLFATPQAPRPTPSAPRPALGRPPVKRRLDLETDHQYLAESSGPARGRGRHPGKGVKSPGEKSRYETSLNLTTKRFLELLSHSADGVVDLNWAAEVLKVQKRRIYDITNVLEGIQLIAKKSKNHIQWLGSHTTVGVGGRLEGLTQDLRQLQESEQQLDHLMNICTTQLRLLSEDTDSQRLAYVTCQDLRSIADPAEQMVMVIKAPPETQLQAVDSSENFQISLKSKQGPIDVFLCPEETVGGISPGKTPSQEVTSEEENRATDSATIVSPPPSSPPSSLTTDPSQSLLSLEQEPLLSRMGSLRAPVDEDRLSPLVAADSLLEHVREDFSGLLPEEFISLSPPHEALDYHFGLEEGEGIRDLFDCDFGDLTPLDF

Turning to `Nc1ccc(C(=O)O)cc1`, the molecule was classed as inactive in [1], in [2], in test [3], in [4], in test [5] and in [6]. Also, the call in test [7], in [8], in [9], in test [10], in [11] and in test [12] was inactive. Moreover, the molecule was called inactive in [13], in [14], in test [15], in test [16], in [17] and in [18]. Further, the molecule was classed as inactive in test [19].

For `CCN1CCCC1=O`, the call in test [1], in test [2], in test [3], in test [4], in test [5] and in test [6] was inactive. The call in test [7], in test [8], in test [9], in [10], in test [11] and in [12] was inactive. Also, the call in test [13], in [14], in test [15], in test [16], in [17] and in test [18] was inactive. In test [19], the molecule was called inactive.

For orientation: AC50 means the midpoint of the concentration-response curve, whichever way the signal moves. For the molecule `C=CC(=O)OCCCCCCOC(=O)C=C`, the call in [1], in test [2], in [5], in [6], in test [7] and in test [8] was inactive. In addition, the result in [9], in test [10], in test [12], in [14], in test [15] and in test [16] was inactive. The molecule was called inactive in test [17]. Besides, the AC50 in [20] was 100 µM (active); in [11], 42.5 µM (active); in test [13], 75.3 µM (active); in test [19] it was 52.4 µM (active).

Regarding `CC(C)C(=O)OCCOc1ccccc1`, the call in test [1], in [20], in [2], in test [5], in test [6] and in [7] was inactive. For the same molecule, the molecule was classed as inactive in test [8], in test [9], in test [10], in [12], in [14] and in [15]. In addition, the result in test [16], in test [17], in test [18] and in [19] was inactive.

With `COC(Cc1ccccc1)OC`, the call in test [1], in [2], in test [3], in test [4], in [5] and in test [6] was inactive. Also, the molecule was called inactive in test [7], in [8], in test [9], in test [10], in test [13] and in [14]. In addition, the call in test [15], in test [16], in test [17] and in test [19] was inactive.

On to `CCC[Si](OC)(OC)OC`, for which the molecule was classed as inactive in test [1], in test [2], in test [3], in test [4], in [5] and in [6]. Further, the call in test [7], in test [8], in test [9], in test [10], in test [11] and in test [12] was inactive. Moreover, the molecule was called inactive in [13], in [15], in [16], in [17], in test [18] and in [19].

In the case of `C1CNCCN1`, the call in test [1], in [2], in test [3], in test [4], in test [5] and in test [6] was inactive. In addition, the molecule was called inactive in [7], in test [8], in [9], in test [10], in test [12] and in test [14]. Further, the result in test [15], in test [16], in test [17] and in [19] was inactive.
